{
  "source": "the supplement of paper PMC4709259",
  "note": "Where a name gives a salt, the structure may show the parent alone. ± gives the standard deviation.",
  "data": [
    {"system": "Jurkat", "assay": "mean cell size (FSC-A) relative to DMSO control (fraction of control); higher = larger cells", "details": "48 h", "outline": "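Jurkat cells seeded at 600 cells/µl were incubated 1 h, then exposed for 48h to the Enzo Screen-Well FDA Approved Drug Library v2.0 at 25µM in 0.9% (v/v) final DMSO. Drugs that cut counts below 20% of controls were diluted 10-fold and retested, down to 25nM. Cell count and mean cell size (forward scatter area) were read on an Accuri C6 flow cytometer, relative to solvent-only controls. Plates held 6-12 controls; values are means of 3 biological replicates.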", "values": [
      {"smiles": "CC[C@]1(O)C[C@H]2CN(CCc3c([nH]c4ccccc34)[C@@](C(=O)OC)(c3cc4c(cc3OC)N(C=O)[C@H]3[C@@](O)(C(=O)OC)[C@H](OC(C)=O)[C@]5(CC)C=CCN6CC[C@]43[C@@H]65)C2)C1", "note": "[Vincristine Sulfate] (concentration: 25 nM)", "mean cell size": "0.985 ± 0.011"},
      {"smiles": "COc1cccc2c1C(=O)c1c(O)c3c(c(O)c1C2=O)C[C@@](O)(C(=O)CO)C[C@@H]3O[C@H]1C[C@H](N)[C@@H](O)[C@H](C)O1", "note": "[Epirubicin·HCl] (concentration: 250 nM)", "mean cell size": "1.42 ± 0.022"},
      {"smiles": "COc1cc(Cc2cnc(N)nc2N)cc(OC)c1OC", "note": "[Trimethoprim] (concentration: 25 µM)", "mean cell size": "0.969 ± 0.039"},
      {"smiles": "OCCN(CCO)c1nc(N2CCCCC2)c2nc(N(CCO)CCO)nc(N3CCCCC3)c2n1", "note": "[Dipyridamole] (concentration: 25 µM)", "mean cell size": "0.9538 ± 0.0084"},
      {"smiles": "CC1(C)NC(=O)N(c2ccc([N+](=O)[O-])c(C(F)(F)F)c2)C1=O", "note": "[Nilutamide] (concentration: 25 µM)", "mean cell size": "0.954 ± 0.029"},
      {"smiles": "CC[C@@H]1C(=O)OC[C@@H]1Cc1cncn1C", "note": "[Pilocarpine·HCl] (concentration: 25 µM)", "mean cell size": "0.97 ± 0.049"},
      {"smiles": "C[N+]1(C)[C@@H]2CC[C@H]1C[C@@H](OC(=O)C(O)c1ccccc1)C2", "note": "(stereo not given in full) [Homatropine Methylbromide] (concentration: 25 µM)", "mean cell size": "0.9418 ± 0.0067"},
      {"smiles": "Cc1nc(Nc2ncc(C(=O)Nc3c(C)cccc3Cl)s2)cc(N2CCN(CCO)CC2)n1", "note": "[Dasatinib] (concentration: 2.5 µM)", "mean cell size": "0.8161 ± 0.0028"},
      {"smiles": "CC(C)(S)[C@@H](N)C(=O)O", "note": "[Penicillamine (D-Penicillamine)] (concentration: 25 µM)", "mean cell size": "0.954 ± 0.042"},
      {"smiles": "NS(=O)(=O)c1cc2c(cc1Cl)N=CNS2(=O)=O", "note": "[Chlorothiazide] (concentration: 25 µM)", "mean cell size": "0.926 ± 0.011"},
      {"smiles": "O=C1[C@H](CC[C@H](O)c2ccc(F)cc2)[C@@H](c2ccc(O)cc2)N1c1ccc(F)cc1", "note": "[Ezetimibe] (concentration: 25 µM)", "mean cell size": "1.03 ± 0.022"},
      {"smiles": "CC(=O)/N=c1/sc(S(N)(=O)=O)nn1C", "note": "[Methazolamide] (concentration: 25 µM)", "mean cell size": "1.02 ± 0.035"},
      {"smiles": "Cc1cc2c(s1)Nc1ccccc1N=C2N1CCN(C)CC1", "note": "[Olanzapine] (concentration: 25 µM)", "mean cell size": "1.02 ± 0.06"},
      {"smiles": "COc1ccc2cc([C@H](C)C(=O)O)ccc2c1", "note": "[Naproxen] (concentration: 25 µM)", "mean cell size": "0.941 ± 0.041"},
      {"smiles": "CC[C@H](C)[C@H](N)C1=N[C@H](C(=O)N[C@@H](CC(C)C)C(=O)N[C@H](CCC(=O)O)C(=O)N[C@H](C(=O)N[C@H]2CCCCNC(=O)[C@H](CC(N)=O)NC(=O)[C@@H](CC(=O)O)NC(=O)[C@H](Cc3cnc[nH]3)NC(=O)[C@@H](Cc3ccccc3)NC(=O)[C@H]([C@@H](C)CC)NC(=O)[C@@H](CCCN)NC2=O)[C@@H](C)CC)CS1", "note": "[Bacitracin] (concentration: 25 µM)", "mean cell size": "0.977 ± 0.038"},
      {"smiles": "CC1(C)S[C@@H]2[C@H](NC(=O)[C@H](N)c3ccccc3)C(=O)N2[C@H]1C(=O)O", "note": "[Ampicillin Trihydrate] (concentration: 25 µM)", "mean cell size": "0.849 ± 0.05"},
      {"smiles": "CCCCc1nc(Cl)c(CO)n1Cc1ccc(-c2ccccc2-c2nnn[nH]2)cc1", "note": "[Losartan Potassium] (concentration: 25 µM)", "mean cell size": "0.922 ± 0.041"},
      {"smiles": "NC12CC3CC(CC(C3)C1)C2", "note": "[Amantadine·HCl] (concentration: 25 µM)", "mean cell size": "1.01 ± 0.058"},
      {"smiles": "COC(=O)[C@H](c1ccccc1Cl)N1CCc2sccc2C1", "note": "[Clopidogrel Hydrogen Sulfate] (concentration: 25 µM)", "mean cell size": "0.981 ± 0.051"},
      {"smiles": "CCc1c2c(nc3ccc(OC(=O)N4CCC(N5CCCCC5)CC4)cc13)-c1cc3c(c(=O)n1C2)COC(=O)[C@]3(O)CC", "note": "[Irinotecan·HCl] (concentration: 250 nM)", "mean cell size": "1.05 ± 0.038"},
      {"smiles": "CN(C)CCCN1c2ccccc2CCc2ccccc21", "note": "[Imipramine·HCl] (concentration: 25 µM)", "mean cell size": "0.952 ± 0.045"},
      {"smiles": "CCCOc1ccc(C(=O)OCCN(CC)CC)cc1N", "note": "[Proparacaine·HCl] (concentration: 25 µM)", "mean cell size": "1.06 ± 0.046"},
      {"smiles": "CC(=O)Nc1c(I)c(NC(C)=O)c(I)c(C(=O)O)c1I", "note": "[Diatrizoate Meglumine] (concentration: 25 µM)", "mean cell size": "0.99 ± 0.021"},
      {"smiles": "CC1(C)S[C@@H]2[C@H](NC(=O)Cc3ccccc3)C(=O)N2[C@H]1C(=O)O", "note": "[Penicillin G Potassium (Benzylpenicillin)] (concentration: 25 µM)", "mean cell size": "0.948 ± 0.019"},
      {"smiles": "Cc1onc(-c2ccccc2Cl)c1C(=O)N[C@@H]1C(=O)N2[C@@H]1SC(C)(C)[C@@H]2C(=O)O", "note": "[Cloxacillin·Na] (concentration: 25 µM)", "mean cell size": "0.99 ± 0.031"},
      {"smiles": "CCCc1nc(C(C)(C)O)c(C(=O)O)n1Cc1ccc(-c2ccccc2-c2nnn[nH]2)cc1", "note": "[Olmesartan] (concentration: 25 µM)", "mean cell size": "0.97 ± 0.034"},
      {"smiles": "NCC[C@H](O)C(=O)N[C@@H]1C[C@H](N)[C@@H](O[C@H]2O[C@H](CN)[C@@H](O)[C@H](O)[C@H]2O)[C@H](O)[C@H]1O[C@H]1O[C@H](CO)[C@@H](O)[C@H](N)[C@H]1O", "note": "[Amikacin Disulfate] (concentration: 25 µM)", "mean cell size": "0.994 ± 0.028"},
      {"smiles": "C[C@@H]1C[C@H]2[C@@H]3CCC4=CC(=O)C=C[C@]4(C)[C@@]3(Cl)[C@@H](O)C[C@]2(C)[C@@]1(OC(=O)c1ccco1)C(=O)CCl", "note": "[Mometasone Furoate] (concentration: 25 µM)", "mean cell size": "0.915 ± 0.037"},
      {"smiles": "NC(=O)N1c2ccccc2CC(=O)c2ccccc21", "note": "[Oxcarbazepine] (concentration: 25 µM)", "mean cell size": "0.952 ± 0.015"},
      {"smiles": "Cc1ccc(C)c(OCCCC(C)(C)C(=O)O)c1", "note": "[Gemfibrozil] (concentration: 25 µM)", "mean cell size": "0.956 ± 0.026"},
      {"smiles": "OCCN1CCN(CCCN2c3ccccc3Sc3ccc(C(F)(F)F)cc32)CC1", "note": "[Fluphenazine·HCl] (concentration: 2.5 µM)", "mean cell size": "1.13 ± 0.017"},
      {"smiles": "CCOc1nc2cccc(C(=O)O)c2n1Cc1ccc(-c2ccccc2-c2nnn[nH]2)cc1", "note": "[Candesartan] (concentration: 25 µM)", "mean cell size": "1.01 ± 0.042"},
      {"smiles": "CO[C@H]1C[C@@H]2CC[C@@H](C)[C@@](O)(O2)C(=O)C(=O)N2CCCC[C@H]2C(=O)O[C@H]([C@H](C)C[C@@H]2CC[C@@H](OC(=O)C(C)(CO)CO)[C@H](OC)C2)CC(=O)[C@H](C)/C=C(\\C)[C@@H](O)[C@@H](OC)C(=O)[C@H](C)C[C@H](C)/C=C/C=C/C=C/1C", "note": "[Temsirolimus] (concentration: 25 µM)", "mean cell size": "0.686 ± 0.018"},
      {"smiles": "Cc1oncc1C(=O)Nc1ccc(C(F)(F)F)cc1", "note": "[Leflunomide] (concentration: 25 µM)", "mean cell size": "1.07 ± 0.025"},
      {"smiles": "C=C[C@H]1CN2CC[C@H]1C[C@@H]2[C@@H](O)c1ccnc2ccc(OC)cc12", "note": "[Quinidine·HCl·H2O] (concentration: 25 µM)", "mean cell size": "0.9234 ± 0.0047"},
      {"smiles": "Nc1nc2ccc(OC(F)(F)F)cc2s1", "note": "[Riluzole·HCl] (concentration: 2.5 µM)", "mean cell size": "1.01 ± 0.028"},
      {"smiles": "CC(=O)S[C@@H]1CC2=CC(=O)CC[C@]2(C)[C@H]2CC[C@@]3(C)[C@@H](CC[C@@]34CCC(=O)O4)[C@H]12", "note": "[Spironolactone] (concentration: 25 µM)", "mean cell size": "1.01 ± 0.062"},
      {"smiles": "CC(C)(C)NCC(O)c1cc(O)cc(O)c1", "note": "(stereo not given) [Terbutaline Hemisulfate] (concentration: 25 µM)", "mean cell size": "0.92 ± 0.066"},
      {"smiles": "CCCCC[C@H](O)/C=C/[C@H]1[C@H](O)CC(=O)[C@@H]1C/C=C\\CCCC(=O)O", "note": "[Dinoprostone] (concentration: 25 µM)", "mean cell size": "0.88 ± 0.019"},
      {"smiles": "CNCCCC12CCC(c3ccccc31)c1ccccc12", "note": "[Maprotiline·HCl] (concentration: 2.5 µM)", "mean cell size": "0.991 ± 0.018"}
    ]}
  ]
}
